The record followed here is PubChem BioAssay (NCI).

The panel holds about 79,000 compounds, 15% with a hit somewhere; the sample as a whole holds those more often. Calls of active or inactive are those of the source. Cut-off read from the data, not from the text of the source: active = growth inhibition above about 70%; inactive = the rest.

The assay can be described thus: NCI Yeast Anticancer Drug Screen. Data for the mlh1 strain (AID 171).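 Note: 0% = growth of vehicle-treated control cultures of the same strain.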 The settings on record: S. cerevisiae mlh1 strain growth inhibition; at 11.0 µM; hits give high values. The essentials: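 Steps: expose the defined-mutant yeast strain to compound; expose a parallel culture to vehicle; measure growth; express compound effect as inhibition relative to the vehicle culture.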
For `CN(C)CC(CN(C)C)C(=O)/C=C/c1ccc(Cl)cc1Cl`, the growth inhibition was 10% (inactive).

In the case of `c1ccc2c(c1)ccn2CCc1c[nH]c2ccccc12`, the growth inhibition is -6% (inactive).

Turning to `Cc1ccccc1NC(=O)c1c(C)oc2c1C(=O)c1ccccc1C2=O`, the growth inhibition is -12% (inactive).

Consider `CC(C)OC(=O)NNc1c(Cl)cc(Cl)cc1Cl`, for which the growth inhibition was 4% (inactive).

Regarding `COc1ccc2nc3cccc([N+](=O)[O-])c3c(NCCNCCO)c2c1`, the growth inhibition is 50% (inactive).

For the compound `COc1ccc2c(c1)CCCC(Br)C2=O` (stereo not given), the growth inhibition was 36% (inactive).

Take `CCC(OC(C)=O)C1CC(C(C)C)CCC1C` (stereo not given): the growth inhibition is 4% (inactive).

`O=S(=O)(c1cccc(C(F)(F)F)c1)N1c2ccccc2-n2cccc2C1c1cccnc1` (stereo not given): the growth inhibition was 70% (active).

Take `c1ccc(-c2cc(C3CO3)c3ccccc3n2)cc1` (stereo not given): the growth inhibition was 6% (inactive).

For the compound `COc1ccc(/C=C2\SC(=S)N(/C=C3\C(=O)N(c4ccccc4)N=C3C)C2=O)cc1OC`, the growth inhibition is 25% (inactive).

With `CC1=CC(=C(c2ccc(N)c(C)c2)c2ccc(N)c(C)c2)C=CC1=N`, the growth inhibition is 14% (inactive).

For the compound `CC1C(c2ccccc2)SC(=N)N1C` (stereo not given), the growth inhibition is 0% (inactive).

For the compound `CC(/C=C/c1ccc([N+](=O)[O-])o1)=N/N1CC(CN2CCOCC2)OC1=O` (stereo not given), the growth inhibition is -2% (inactive).

Regarding `C=CC(C)(C)N1C(=O)C(C(C)=O)=C(O)C1Cc1c[nH]c2ccccc12` (stereo not given), the growth inhibition is 0% (inactive).

Regarding `O=C1c2cccc3cccc(c23)C(=O)N1CCNCCN1C(=O)c2cccc3cccc(c23)C1=O`, the growth inhibition is -1% (inactive).

Turning to `Cc1ccc([N+](=O)[O-])c2c(NCCC[N+](C)(C)[O-])c3ccccc3nc12`, the growth inhibition is 10% (inactive).

As to `COC(=O)C(Cc1c[nH]c2ccccc12)N1CN(C)c2ccccc2C1=O` (stereo not given), the growth inhibition is 0% (inactive).

Consider `O=C(/N=N/C(=O)Oc1ccccc1)Oc1ccccc1`, for which the growth inhibition is -78% (inactive).

Consider `COc1cc([C@@H]2c3cc4c(cc3[C@@H](NC(=O)NO)[C@H]3COC(=O)[C@H]23)OCO4)cc(OC)c1O`, for which the growth inhibition was 1% (inactive).

With `CCOC(=O)/C(=C/c1cccc(Cl)c1)N(CC)CC`, the growth inhibition is 7% (inactive).

In the case of `CC(C)OC(=O)NNc1cccc(Cl)c1`, the growth inhibition was 55% (inactive).

On to `CCC(=O)C1=C(O)c2cc(OC)ccc2CC1C(=O)OC` (stereo not given), for which the growth inhibition is 2% (inactive).

Consider `O=S(=O)(NC1CCCC(c2ccccc2)C1)c1ccccc1` (stereo not given), for which the growth inhibition was -1% (inactive).

As for `COc1ccc2nc3cccc([N+](=O)[O-])c3c(NCCCCCC(=O)O)c2c1`, the growth inhibition was 94% (active).

In the case of `CCO/C=C1\SC(=S)N(c2ccc(OCC)cc2)C1=O`, the growth inhibition is -18% (inactive).

For `COc1cc(OC)c(CSCC(NC(=O)OCC2c3ccccc3-c3ccccc32)C(=O)O)c(OC)c1` (stereo not given), the growth inhibition was 62% (inactive).

As to `COC(=O)c1ccccc1N=NNc1cccc(SC)c1`, the growth inhibition was 17% (inactive).

As for `CC1=NN(C(=O)c2ccccc2O)C(=O)/C1=C/c1ccco1`, the growth inhibition was 71% (active).

Consider `COc1ccccc1NC(=O)c1ccc(Cl)cc1`, for which the growth inhibition was 4% (inactive).

`CC(C)=CCC/C(C)=C/CN1C(=O)C=CC1=O`: the growth inhibition is 98% (active).

In the case of `O=C1CSC(c2ccccc2)N1c1ccc(-c2ccc(-n3c(-c4ccccc4)nc4ccccc4c3=O)cc2)cc1` (stereo not given), the growth inhibition was -1% (inactive).

Regarding `N#CC1OB(O)c2ccccc21` (stereo not given), the growth inhibition is -6% (inactive).

Turning to `O=C(NCCNCCNC(=O)c1cc(-c2ccccc2)nc2ccccc12)c1cc(-c2ccccc2)nc2ccccc12`, the growth inhibition is -2% (inactive).

For the compound `Brc1ccc(B2Nc3ccccc3N2)cc1`, the growth inhibition was 17% (inactive).

On to `CCOP(=O)(OCC)/C(C#N)=C/c1cccc(Oc2ccccc2)c1`, for which the growth inhibition is 48% (inactive).
